# According to article PMC4552634, “A New Set of Chemical Starting Points with Plasmodium falciparum Transmission-Blocking Potential for Antimalarial Drug Discovery” (PLoS ONE, 2015):
# Like-named read-outs stand apart in the source and are kept apart here. The whole screen tested about 13,000 compounds, of which about 3,200 (25%) showed an effect of 50% or more. This is one part of the list.
# Test system: P. falciparum stage V gametocytes
# Design: BacTiter-Glo ATP luminescence viability of purified stage V gametocytes in 384-well plates, per cent inhibition versus DMSO
# Conditions: 48 h, 5 µM, inhibitor
Structure (SMILES),% Inhibition,% Inhibition (% Inhibition)
CC(O)C(C)(CO)NCc1ccc2c3c(cccc13)-c1ccccc1-2 (stereo not drawn) [TCMDC-138117],15.45%,
CCOc1cc(C(=O)N[C@@H](Cc2ccccc2)[C@H](O)CNC(C)(C)c2cccc(OC)c2)cc(N2CCCS2(=O)=O)c1 [TCMDC-134403],22.2%,
O=C(NC(c1ccc(Cl)cc1)c1ccc2cccnc2c1O)c1ccccc1 (stereo not shown) [TCMDC-123829],-93.03%,
CCn1c(Sc2ccc(C#N)c([N+](=O)[O-])c2)nnc1-c1cc(OC)cc(OC)c1 [TCMDC-135587],21.42%,
CN(C)C(C)(C)CN(Cc1ccc(-c2ccc(C(F)(F)F)cc2)cc1)C(=O)Cn1c(CCc2cccc(F)c2F)nc(=O)c2ccccc21 [TCMDC-141050],88.12%,
CCN(CC)CCN(Cc1ccc(-c2ccc(C(F)(F)F)cc2)cc1)C(=O)c1ccc(-c2ccc(NC(=O)OC)cc2C)cc1 [TCMDC-141558],93.92%,
CC[C@H](NC(=O)c1c(CN2CCC(N3CCCCC3)CC2)c(-c2ccccc2)nc2c(Cl)c(O)ccc12)c1ccccc1 [TCMDC-140367],17.06%,
NC(=O)c1ccc(C(=O)Nc2cccc(-c3cccc(-c4nc5ccc(C(F)(F)F)cc5[nH]4)c3)c2)cc1 [TCMDC-132191],5.838%,
O=C(NC1CCN(c2ccc(F)cc2[N+](=O)[O-])CC1)c1cccs1 [TCMDC-133786],14.81%,
N#Cc1ccc(CNCCCCCCCNCc2ccc(-c3ccccc3)cc2)cc1 [TCMDC-140407],71.46%,
CCNc1cc(C(=O)N[C@@H](Cc2ccccc2)[C@H](O)CNC(CC)c2cccc(Cl)c2)cc(N2CCCC2=O)c1 (stereo partly shown) [TCMDC-135264],64.68%,
O=C(NCCCCN1CCC(c2c[nH]c3ccc(-c4ccccc4)cc23)CC1)c1ccc(-c2ccccc2)cc1 [TCMDC-139064],108.8%,
Cc1ccc(C2(CN3CCC(NC(=O)c4ccn[nH]4)CC3)CCCCC2)cc1 [TCMDC-124839],64.93%,
[O-][S+]1c2ccccc2Sc2ccccc21 [TCMDC-124300],-7.237%,
CC(CNC(=O)[C@H]1CNCCN1C(=O)CCCc1ccccc1)c1ccccc1 (stereo partly shown) [TCMDC-141268],55.69%,
c1ccc(-c2ccc(CNCCCNc3nc4ccccc4[nH]3)cc2)cc1 [TCMDC-136061],54.24%,
Fc1cccc(Cn2ncc3cc(Nc4ncnc5sc(C#Cc6ncc[nH]6)cc45)ccc32)c1 [TCMDC-135428],-11.76%,
CN(C)CCCn1cc(C(=O)OC2CC3CCC(C2)N3C)c2cc(-c3ccccc3)ccc21 (stereo not drawn) [TCMDC-139094],100.6%,
O=C(C=Cc1ccc(-c2ccccc2)cc1)NC1CCC(CN2CCC(c3c[nH]c4ccccc34)CC2)CC1 (stereo not shown) [TCMDC-139951],,123.9%
Cc1cccc2[nH]cc(C3CCN(CCC4CCN(C(=O)/C=C/c5ccc(Cl)c(Cl)c5)CC4)CC3)c12 [TCMDC-140124],-19.67%,
COc1cccc(NC(=O)Nc2ccc(C)c(-c3ccc(C(=O)Nc4ccncc4)cc3)c2)c1 [TCMDC-133704],-18.6%,
CN(CCCN(C)c1cc(NC(=O)c2ccc(F)cc2)ccn1)Cc1cccc(F)c1 [TCMDC-135041],-7.091%,
O=S(=O)(NCCN1CCCC1)c1ccc(-c2ccc(CNCc3ccccc3)cc2)s1 [TCMDC-132233],71.01%,

Structure (SMILES),% Inhibition,% Inhibition (% Inhibition)
Cc1ccccc1C1CCN(C2CCC(NC(=O)c3cc4cc(C(C)C)ccc4[nH]3)CC2)CC1 (stereo not shown) [TCMDC-133554],15.06%,
COc1ccc(CNC2CCN(C)CC2)cc1-c1ccc(S(=O)(=O)NCC2CCCO2)s1 (stereo not shown) [TCMDC-132478],30.18%,
CCC(=O)Nc1ccc(Nc2nc(C)cc(N3CCCC3)n2)cc1 [TCMDC-124971],-15.13%,
Cc1cccc2nc(-c3ccc(-c4cccc(C(=O)N5CCCCC5C(C)O)c4)s3)[nH]c12 (stereo not shown) [TCMDC-132331],10.35%,
CCc1ccc(CN2CCC(CN(c3ccc(N4CCOCC4)c(F)c3)S(=O)(=O)c3ccc(C(C)(C)CC)cc3)CC2)cc1 [TCMDC-135290],-12.43%,
CN1CCN(c2cc3c(Nc4ccc5c(cnn5Cc5ccccc5)c4)ncnc3cn2)CC1 [TCMDC-137767],5.484%,
COc1cccc(-c2ccc(C(=O)NCC3CCCN(Cc4cccc(C(F)(F)F)c4)C3)s2)c1 (stereo not shown) [TCMDC-134361],72.66%,
Nc1ccc(-c2csc(Nc3ccncc3)n2)cc1 [TCMDC-138715],-22.32%,
O=C(Nc1cccc(CN2CCCN(Cc3ccc(O)cc3)CC2)c1)c1ccc2ccccc2n1 [TCMDC-141860],34.74%,
CN(C)CCOc1cccc(-c2cnc(N)c(-c3nc4ccc(S(C)(=O)=O)cc4[nH]3)c2)c1 [TCMDC-133722],17.79%,
COC(=O)c1c(NC(=O)c2cccc(C(F)(F)F)c2)sc2c1CCN(Cc1ccccc1)C2 [TCMDC-125828],-72.37%,
O=C(Nc1ccc(-c2ccc(-c3nc4ccccc4[nH]3)s2)cc1)Nc1ccc(Cl)c(Cl)c1 [TCMDC-133283],1.039%,
O=C(Nc1cccc(-c2csc(-c3ccccc3)n2)c1)c1cccs1 [TCMDC-123904],22.98%,
CC1(C)C(=O)Nc2ccccc2N1C(=O)CN1CCN(c2ccccc2O)CC1 [TCMDC-124856],-25.41%,
CCCCCCCn1c2c(c(=N)c3c1CCC3)CCCC2 [TCMDC-125606],41.76%,
NC(N)=NN=CC(=O)Nc1ccc(Cl)c(Cl)c1 [TCMDC-137466],-3.448%,
CNC(=O)CNC(=O)COc1cccc2ccccc12 [TCMDC-131646],8.257%,
O=C(C=Cc1ccc(-c2ccccc2)cc1)NC1CCC(CN2CCC(c3c[nH]c4ccccc34)CC2)CC1 (stereo not shown) [TCMDC-139935],,108%
Cc1cc(C2CCN(CCCCNC(=O)c3ccc(-c4ccc(C#N)cc4)cc3)CC2)c(C)cc1O [TCMDC-138817],-58.22%,
CN(CCS(C)(=O)=O)Cc1ccc(-c2ccc3ncnc(Nc4ccc(OCc5cccc(F)c5)c(Cl)c4)c3c2)o1 [TCMDC-138629],-22.68%,
O=C(Nc1ccccc1)N(Cc1ccc(-c2ccc(CNC3CCCC3)cc2)cc1)C1CCN(Cc2ccccc2)CC1 [TCMDC-140602],100.4%,
Cc1nn(-c2ccccc2)c2nc(-c3ccccc3)cc(C(=O)N3CCOCC3)c12 [TCMDC-124527],-18.66%,
Cc1cccc2nc(-c3ccc(-c4cccc(NC(=O)C(C)CN5CCN(C)CC5)c4)s3)[nH]c12 (stereo not shown) [TCMDC-137155],-49.23%,

Structure (SMILES),% Inhibition,% Inhibition (% Inhibition)
OC(CNCc1cccc(Oc2ccc(Cl)cc2)c1)c1cc(C(F)(F)F)cc(C(F)(F)F)c1 (stereo not shown) [TCMDC-140302],49.58%,
Cc1nn(-c2ccccc2)nc1C(=O)N(Cc1ccc(-c2ccc(CNCCc3ccc(S(C)(=O)=O)cc3)cn2)cc1)C1CC1 [TCMDC-141523],39.99%,
CN(C)Cc1cccc2[nH]c(-c3csc(Cc4cc(Cl)ccc4OCc4ccccc4)n3)nc12 [TCMDC-132174],97.26%,
O=C(NCC1CCN(CC2CCCCC2)C1)c1cc(-c2cccc(Cl)c2)cs1 (stereo not drawn) [TCMDC-134423],42.83%,
CCN1CCN(CCCNc2c3ccc(Cl)cc3nc3ccc(O)cc23)CC1 [TCMDC-137583],70.77%,
COc1ccc(C2CC(=O)C3=C(C2)NC(C)=C(C(=O)OC(C)C)C3c2ccc(O)cc2)cc1OC (stereo not shown) [TCMDC-125633],43.1%,
COC(=O)CCCCCOc1cc(Cc2cnc(N)nc2N)cc(OC)c1OC [TCMDC-137678],-5.017%,
Cn1c(NC(=O)C2CCCN(C(=O)c3ccc(O)c(-c4ccc(Cl)c(Cl)c4)c3)C2)nc2ccccc21 (stereo not drawn) [TCMDC-140896],30.61%,
COc1cc(NC(=O)c2sc(-c3ccc(Cl)cc3)cc2NC(=O)c2ccncc2)ccc1OCCN1CCCC1 [TCMDC-135398],121.8%,
CCNC(=O)c1ccc(-n2nc(C)cc2-c2ccccc2)cc1 [TCMDC-124440],-33.35%,
Cc1ccc(Cl)c2sc(N3CCN(C(=O)c4ccc([N+](=O)[O-])o4)CC3)nc12 [TCMDC-124311],95.54%,
CCOC(=O)c1ccc(NC(=O)Nc2cccc(-c3ccc(-c4nc5ccc(F)cc5[nH]4)cc3)c2)cc1 [TCMDC-133267],-0.2568%,
Cc1cccc(CN2CCCN(Cc3ccc(C(=O)Nc4ccc(C(C)(C)C)cc4)cc3)CC2)c1 [TCMDC-136434],-28%,
Cc1ccc2[nH]c3ccccc3c(=O)c2c1 [TCMDC-123947],19.38%,
CCCCCCOc1ccc(C(=O)NCCCC2CCN(CCCCCNC(=O)C=Cc3ccc(Cl)c(Cl)c3)CC2)cc1 [TCMDC-139575],7.423%,
O=C(Nc1cccc(CN2CCCN(Cc3ccc(O)cc3)CC2)c1)c1ccc(-c2ccccc2)cc1 [TCMDC-141850],69.39%,
COc1cc(O)c2c(=O)c(OC)c(-c3cccc(Cl)c3OCC(=O)O)oc2c1OC [TCMDC-131682],2.376%,
CCCNCc1ccc(-c2ccc(CN(CC3CCCO3)C(=O)COc3ccccc3Cl)cc2)nc1 (stereo not drawn) [TCMDC-141542],45.23%,
Cc1cccc(CNc2ncc(C)c(NCCC(=O)Nc3ccccc3)n2)c1 [TCMDC-134848],47.31%,
O=C(Nc1ccc(-c2cccc(-c3nc4ccccc4[nH]3)c2)cc1)NC1CC1c1ccccc1 (stereo not shown) [TCMDC-133257],-13.71%,
Cc1cc(C(F)(F)F)n2nc(C(=O)N(Cc3cncn3Cc3cccc(F)c3)CC3CC3)cc2n1 [TCMDC-132460],0.2406%,
